Results on 13 compounds are retold here after PubChem BioAssay (EPA / NIEHS).

The source made the active and inactive calls. Rule for the calls: active = hit-call score of the fitted dose curve at least 0.9, where 1 is the maximum; inactive = score below 0.9.

Read-out in this experiment: Decorin, DCN (gene 1634)
The experiment can be described thus: BSK_MyoF_Decorin: BioMAP Diversity Plus: MyoF Assay for Decorin Biomarker Activity (AID 2284265). The note with it: primary human lung fibroblasts. The method, then:
BSK_MyoF is a cell-based, multiplexed-readout assay that uses lung fibroblasts, […], with measurements taken at 24 hours after chemical dosing in a microplate: 96-well plate.BSK_MyoF_Decorin is an assay component measured in the BSK_MyoF assay. It measures Decorin antibody related to regulation of gene expression using ELISA technology.Data from the assay component BSK_MyoF_Decorin was analyzed at the endpoint, BSK_MyoF_Decorin, in the positive analysis fitting direction relative to DMSO as the negative control and baseline of activity. Using a type of binding reporter, gain or loss-of-signal activity can be used to understand protein changes. To generalize the intended target to other relatable targets, this assay endpoint is annotated to the 'cell adhesion molecules' intended target family, where the subfamily is 'decorin'.
The levels of cell surface (or secreted, indicated by the prefix "s") biomarker endpoints were measured by ELISA. Overt cytotoxicity to cells in confluent adherent cultures (all systems other than the BT system) was assessed by measuring total protein levels using sulforhodamine B (SRB) staining in parallel cultures at the time of biomarker measurements, indicated as SRB endpoints. For proliferation assays for adherent cell types, individual cell types are cultured at sub-confluence and relative cell numbers quantified by SRB staining at time points optimized for each system (48 h: 3C and CASM3C systems; 72 h: BT and HDF3CGF systems; 96 h: SAg system). SRB was performed by staining cells with 0.1% SRB after fixation with 10% TCA and reading wells at 560 nm.Viability and proliferation of PBMC (T cells) was quantified by Alamar Blue reduction for the SAg and BT systems. For PBMC viability (referred to as PBMC Cytotoxicity within the assay endpoint names), cells were plated (75,000/well in a 96-well plate) and then chemical samples added for 1 h before addition of activators, SEB and TSST-1 (20 ng/mL final concentration each). Cells were incubated for 90 h. Then, Alamar Blue (20 uL/well) (Invitrogen, Cat DAL1100) was added for 6 h, and the plates were read with a fluorescence microplate reader at 546/580 nm (excitation/emission). For PBMC proliferation, cells were plated and activated as above but incubated for only 16 h prior to addition of Alamar Blue. Plates were read after 6 h.
As to `NCC(F)(F)C(F)(F)C(F)(F)C(F)(F)F`, the outcome was inactive.

For `FC(F)(F)COC(OCC(F)(F)F)OCC(F)(F)F`, the result was inactive.

`OCCC(F)(F)C(F)(F)C(F)(F)C(F)(F)F`: the outcome was inactive.

Turning to `FC(F)=C(F)C(F)(F)C(F)(F)C(F)(F)C(F)(F)C(F)(F)C(F)(F)F`, the outcome was inactive.

Consider `C[Si](C)(C)C(F)(F)C(F)(F)C(F)(F)F`, for which the outcome was inactive.

Take `FC(F)(F)C(F)(F)C(F)(F)C(F)(F)C(F)(F)C(F)(F)I`: the result was inactive.

As for `O=C(Cl)C(F)(F)C(F)(F)C(F)(F)C(=O)Cl`, the result was inactive.

Consider `OCc1c[nH]c2ccccc12`, for which the result was inactive.

Turning to `O=S(=O)(O)CCC(F)(F)C(F)(F)C(F)(F)C(F)(F)C(F)(F)C(F)(F)F`, the outcome was inactive.

As for `S=P(N1CC1)(N1CC1)N1CC1`, the outcome was inactive.

For `FC(F)C(F)(F)COCC1CO1` (stereo not drawn), the outcome was inactive.

Regarding `OC(O)(C(F)C(O)(O)C(F)(F)F)C(F)(F)F`, the result was inactive.

In the case of `Cc1cccc(O)c1C`, the outcome was inactive.
